Results reported in article PMC3795721, “Screening for Protein-DNA Interactions by Automatable DNA-Protein Interaction ELISA”.

The sequences below were run against AT4G31550 (Arabidopsis thaliana, UniProt Q9SV15 228-325) (assay: DPI-ELISA; DPI-ELISA, streptavidin 384-well plate, 1-2 pmol biotinylated dsDNA per well, crude native E. coli extract, anti-His detection; buffer as in Brand et al. [46],; high values mean tight binding). Conditions: tags: C-terminal His (pET-DEST42); label: 5' biotin on forward strand; dsDNA, one strand shown.
Chain of AT4G31550 (Q9SV15 228-325): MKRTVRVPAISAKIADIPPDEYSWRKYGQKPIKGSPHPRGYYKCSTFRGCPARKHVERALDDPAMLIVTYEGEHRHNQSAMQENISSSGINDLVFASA

Row | Sequence | binding signal
1 | AAAAAAGTCATTATAACCCAAACTCTAAAA | 0.5 ± 0.113 absorbance
2 | AAAAAACTCGCGCTTGCATCTGTGCGAAAA | 0.555 ± 0.0636 absorbance
3 | AAAAAAACGATACGGTATCTAGAAAA | 0.525 ± 0.0495 absorbance
4 | AAAAAAAAATTTCGAGCCTCGGCGTAAAAA | 0.49 ± 0.0849 absorbance
5 | AAAAAAATGGTGCCGCTGAGCAAATTAAAA | 0.555 ± 0.12 absorbance
6 | AAAAAACCTCTTGTCTCTGCTCTCCCAAAA | 0.575 ± 0.106 absorbance
7 | AAAAAAACTATAGTCTTTGTCATGATAAAA | 0.64 ± 0.0707 absorbance
8 | AAAAAAAACTCCCATACTACAACCGAAAAA | 0.53 ± 0.099 absorbance
9 | AAAAAAAACGTCTGGCGGGGTTGAGAAAAA | 0.65 ± 0.113 absorbance
10 | AAAAAACTGCTAATCGGTGACCCGATAAAA | 0.745 ± 0.00707 absorbance
11 | AAAAAATCCTATCTTGGCTTTGGCCTAAAA | 0.65 ± 0.156 absorbance
12 | AAAAAAGTGCACGACCCATTTATATAAAAA | 0.5 ± 0.099 absorbance
13 | AAAAAATAGTACCGCTAATGGCTGACAAAA | 0.605 ± 0.12 absorbance
14 | AAAAAATACGTCTACGTGGTTGTCGTAAAA | 0.72 ± 0.127 absorbance
15 | AAAAAATGGTACTCAGAGTTATAGACAAAA | 0.66 ± 0.141 absorbance
16 | AAAAAAACACCTGTATAGCATGGACGAAAA | 0.73 ± 0.0707 absorbance
17 | AAAAAAATTCATGCTATTTAACCTTAAAAA | 0.745 ± 0.0919 absorbance
18 | AAAAAAGGGCCCACTATCGACGTCAAAA | 0.605 ± 0.134 absorbance
19 | AAAAAAACAGCTCGGTGCCACTGTGGAAAA | 0.61 ± 0.0424 absorbance

Row | Sequence | binding signal
20 | AAAAAAAGGTTTGGGCTTCACGTTATAAAA | 0.725 ± 0.12 absorbance
21 | AAAAAAGCGCGCCCGCACTGTTAATAAAAA | 0.635 ± 0.106 absorbance
22 | AAAAAATGCAGACCTTCAGCTGGGTAAAAA | 0.58 ± 0.0141 absorbance
23 | AAAAAATTCTTAGTTAGATTCACCTCAAAA | 0.575 ± 0.134 absorbance
24 | AAAAAACTGACCGTCAGCGCCCACGCAAAA | 1.45 ± 0.424 absorbance
25 | AAAAAATTCCGCGTGTATGTGTACGTAAAA | 0.72 ± 0.212 absorbance
26 | AAAAAACTACGTATATTCAGGCCCTAAAAA | 0.68 ± 0.113 absorbance
27 | AAAAAAATCGTTGTTATCGTATTTATAAAA | 0.565 ± 0.12 absorbance
28 | AAAAAAATCCCACTTCATTCTAAAAA | 0.6 ± 0.0707 absorbance
29 | AAAAAATATCGGGCACGGTCTTGTCTAAAA | 0.585 ± 0.0495 absorbance
30 | AAAAAAGAGTGGTTTATTAATGTATAAAAA | 0.74 ± 0.184 absorbance
31 | AAAAAACGTTAACACTGATTTAGGGTAAAA | 0.595 ± 0.0778 absorbance
32 | AAAAAAGTTGCCGACGATTGCGGGTTAAAA | 0.735 ± 0.163 absorbance
33 | AAAAAATCCTGTTTGCGTTTGATTTTAAAA | 0.51 ± 0.099 absorbance
34 | AAAAAATCTTACCCCTCCGCTTCTATAAAA | 0.72 ± 0.255 absorbance
35 | AAAAAAGCTTCTCATGTTGTCTTAGGAAAA | 0.695 ± 0.177 absorbance
36 | AAAAAAGGGGTCCTTTTCCAATGTCTAAAA | 0.605 ± 0.0495 absorbance
37 | AAAAAAATCTTTGCGTCGAGATTCTTAAAA | 0.59 ± 0.0707 absorbance
38 | AAAAAATGATGTTGGCGCATTTAAACAAAA | 0.53 ± 0.127 absorbance
